Among all 31,000 sequences or so, about 1,400 (4.5%) were called active. Many of the other results were omitted from the sample, so actives are more common in it than they were. Unmarked numbers belong to inactive results.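 Rule for the calls: active = median seed-adjusted z-score above 1 or below -1; inactive = the rest.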
Assay: Novel Modifiers of Survival Motor Neuron (SMN) Protein: Gene Identification via Genome-wide siRNA Screen;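 note: luminescence tracks full-length SMN protein made from the SMN2 reporter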
Details: HEK293T SMN2-luciferase reporter, siRNA knockdown, 72 h; actives lie on both sides
Method in brief: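 Steps: spot 1 pmol siRNA, add Lipofectamine RNAiMax in serum-free DMEM, seed HEK293T SMN2–luciferase reporter cells; incubate 72 h at 37 °C; add ONE-Glo; normalize luminescence to control siRNA, log10, MAD. Candidates: |MAD| > 1.0.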

Row | Sequence | median seed-adjusted z-score
1 | GACUCCCUGCUUUCAAUAATT against SALL2 | 0.504
2 | GCACCGAACCCGUCUAUCATT against POU3F4 | -0.314
3 | GUACAGCUCUUAUCGUUCATT against PPRC1 | 0
4 | GAACCGCCCUCCUGAUUAATT against WNT3A | -0.66
5 | GGGUGUCUAAAGGUACAUATT against FSD2 | 0.359
6 | CCAUCUCAGGAGUUAGCUATT against ZNF281 | 1.19 (active)
7 | CCGCUGUUAUCAUUACCAUTT against KIR2DL5B | 1.72 (active)
8 | ACAUCUGCCUGAUCUCAUATT against INDO | 0.0511
9 | CGAUAAUCUGGGCUACAGATT against ADD1 | -0.0129
10 | GGAUUGAAGGUGUUCACUATT against PZP | -0.878
11 | CGCCUCAACCUGAUCAUCATT against ENPP7 | -0.478
12 | GGACCCAAUCAACUCAAUATT against SS18 | 0.34
13 | CAAGAGAUAUCAUCGAUUATT against ZRANB3 | 0.0516
14 | CCGUGUCUUCAGGAACGAATT against CYB561 | 0
15 | UGAGCAUGACUGAUUCCAATT against SFTPD | 0.289
16 | GCUUACUACACUUUUCUAATT against G6PC2 | -0.0362
17 | GAGUCGAGAAGAUAAUGGATT against RABGEF1 | 0.278
18 | GUGGAACAAUUGUAACAGATT against ETF1 | -1.12 (active)
19 | GUAUGUCGGGUAUACCGUUTT against RAD54L2 | -0.0646
20 | AGUGGACAACAGAACAAUATT against SNRPG | -3.09 (active)
21 | GGAAGUUGUUCAACGAGAUTT against MLPH | -1.2 (active)
22 | CAGUGUUAAUGACCGAAGATT against EIF4G1 | -0.978
23 | GAAUGCAAGAUUUUCGAUUTT against USH2A | 0.0673
24 | GGUUCAAUGGAAAAGGGAATT against DLX6 | 0.0275
25 | GCGGGAGAAGCUUACCUUUTT against DPP3 | -0.261
26 | CGCAGUAUGUGGACUAUGATT against NID2 | 0.283
27 | GUACAAUCGUUGACAAUGATT against PPEF1 | -0.58

Row | Sequence | median seed-adjusted z-score
28 | CUACGACUUUUCCAAUAUATT against SLC6A4 | 1.43 (active)
29 | CCUGAACAUUGGACCCUGUTT against CPSF1 | 3.29 (active)
30 | UGAUAUCGGCUACGUCAAATT against NAGK | 0.446
31 | GCAAGAAAAAUCUAAGGAATT against ZNF57 | 0
32 | GGAAGUAUUAGGGUACAAATT against SOS2 | 0.3
33 | CUGCCUACGUGAACUGGAUTT against TPSG1 | 0
34 | GCAGAUACAUUGAUCGCAUTT against PRPF8 | -1.54 (active)
35 | GGUUGACAGUGUGCCUAAATT against NRIP1 | 0.789
36 | GAACUAUGCUAUACCAGAATT against IQCH | 0
37 | GGAUCUUCAAAGUCACGAATT against CACNA1B | 0.0963
38 | CGCUGGACUUCGUCAAGAATT against KCNC4 | -0.433
39 | CAGCUGAUGCGGACCAAGATT against RASSF4 | 0.29
40 | GAUUAUACAUAUUUCGCAATT against BRCA2 | 0
41 | GGGCCUUUCUUGGACUGAUTT against PHF7 | 0.425
42 | GGAGGUAUCUAACAAGAUUTT against LPO | 0.201
43 | CUCCACUGCUUUUCCAAGATT against DBX2 | 0.244
44 | GGUUAACCCAGAACGUAAATT against TCP1 | -1.02 (active)
45 | CCUCAGAACCGGCAAGAAATT against TNFAIP1 | 0.0766
46 | GGACAUCGCUAAACAGUUATT against TBC1D1 | -0.359
47 | CAACGGCAACGGAGAGGAUTT against SLC24A6 | -0.792
48 | CCAGAGAAAUGAGAUUGGATT against ZNF195 | 0.0753
49 | GGGCGGUACUUUACAACUATT against KCTD9 | 1.31 (active)
50 | GCCCGAAAGAGAAAGCGAATT against POU5F1 | 0.0495
51 | GCCUAGAUGAGCGAAUUUATT against LSM3 | -1.36 (active)
52 | CAUCAUCUAUGUAAGCCUATT against PRKD1 | -0.323
53 | CACCUACUCUGACAACCAATT against HSPA1L | -1.27 (active)
54 | GCCCUAAACCUGCCGGAAATT against EVX1 | 1 (active)

From PubChem BioAssay AID1347426 (Functional Genomics Laboratory (NCATS/FGL), 2020)
